# Reference: PubChem BioAssay (NCATS)
# Inconclusive results are not listed. Values without a mark were called inactive. Active and inactive are the calls of the source. Calls come from the whole dose curve; as a rule, active = well fitted inhibition curve with a large enough effect; inconclusive = small, poorly fitted or top-dose-only effect; inactive = no such curve, though single readings can be large or run the other way.
# Assay: qHTS assay for measurement of the activity of small molecule inhibitors on Zika virus induced Caspase-3 activity in human iPSC derived neural progenitor cells (hNPCs) (AID 1224857); note: nearly all actives have a fitted effect of over 65% in size; for activity change, negative = inhibition: % of control where 0% means no effect
# Details: hNPCs ZIKV-induced caspase-3/7, Caspase-Glo luminescence, 6 h; series mostly up to 45.7 µM; activity change, negative = inhibition: at the top concentration
# Excerpt: National Center for Advancing Translational Sciences [NCATS]
# Johns Hopkins University School of Medicine
# Increase in the Caspase-3 activity indicates an activation of apoptosis cell death pathway caused by Zika virus infection in certain types of neuronal cells including human neural progenitor cells (hNPCs), astrocytes, and astrocytoma cell line (SNB-19). This cell-based caspase-3 activity assay measures the increased caspase-3 activity in the human iPSC derived neural progenitor cells (hNPCs) after a 6-hour Zika virus infection with a luminescence readout. A decrease in the luminescence signal in this assay by small molecule treatment indicates an inhibitory effect of that small molecule on the Zika virus induced caspase-3 activity that may correlate with its effect on reduction of Zika virus caused cell death.
# The medium for hNPCs consists of DMEM/F12, N2 supplement (ThermoFisher, Cat.# 17502048), NEAA (ThermoFisher, Cat. # 11140050), 2 ug/ml heparin, 2 uM cyclopamine, and B27 (ThermoFisher, Cat. # 17504044). A Caspase-Glo 3/7 assay kit (catalog number G8092; Promega, Madison, WI) was used to detect caspase-3 activity induced by Zika virus infection in human cells. The reagent mixture was reconstituted as described in the protocol from the manufacturer. Polystyrene tissue culture treated and PDL coated white plates were obtained from Greiner Bio-One (Monroe, NC). Cells were seeded in 384- or 1536-well assay plates and cultured at 37 C with 5% CO2 for 16 to 20 hours. The typical cell seeding density in the 1536-well plate assay is 350 cells/well in 3 ul medium for hNPCs in tissue culture treated plates. Compounds were added to cells and incubated for one hour before addition of ZIKV solution to cells (2 FFU/cell). After incubation at 37 C with 5% CO2 for 6 hours, the reagent mixture of Caspase-Glo 3/7 assay kit was added to each well, followed by incubation at room temperature for 30 minutes. The luminescence intensity of the assay plates was measured using a ViewLux plate reader (PerkinElmer). Data were normalized by using the cell-containing wells without ZIKV as a negative control (0% induction of caspase 3/7 activity) and wells containing ZIKV infected cells (Caspase-3 activity induced) as a positive control (100% induction of caspase 3 activity). The percentage inhibitions of the increased Caspase-3 activity by small molecule inhibitors were then calculated.
# Potency is the fitted concentration of half-maximal effect.
Structure (SMILES),"activity change, negative = inhibition",Potency
Nc1ccc(S(=O)(=O)Nc2ncccn2)cc1,20.4%,
COc1cc(OC2CCN(C)CC2)ccc1Nc1ncc2c(n1)n(C1CCCC1)c(=O)n2C,42.8%,
O=C(O)c1ccc2c(c1)nc(Nc1cccc(Cl)c1)c1ccncc12,82.2%,
Nc1ccn([C@@H]2O[C@H](CO)[C@H](O)C2(F)F)c(=O)n1,18.2%,
Cc1cc(C(=O)N2CCN(c3cccc(Cl)c3)CC2)n(-c2ccccc2)n1,9.88%,
C[C@@H]1CN(CC(=O)Nc2ccc3c(c2)Cc2cccc(-c4cc(=O)cc(N5CCOCC5)o4)c2S3)C[C@H](C)O1,52.8%,
COc1cc(=C2C=c3ccccc3=N2)[nH]c1=Cc1[nH]c(C)cc1C,7.16%,
CC[C@@H]1C(=O)N(C)c2cnc(Nc3ccc(C(=O)NC4CCN(C)CC4)cc3OC)nc2N1C1CCCC1,-2.81%,
O=C(O)c1ccc2cc(-c3ccc(O)c(C45CC6CC(CC(C6)C4)C5)c3)ccc2c1,104%,
Cn1c2cc(S(C)=O)sc2c2cnn(Cc3cccc(N)c3)c(=O)c21 (stereo not given),-22.4%,
CC(C)(C)c1cc(NC(=O)Nc2ccc(-c3cn4c(n3)sc3cc(OCCN5CCOCC5)ccc34)cc2)no1,-13.1%,
CN(C)Cc1c(C(=O)NCCOc2ccc(C(=O)NO)cc2)oc2ccccc12,-11.2%,
COc1cc2c(Oc3ccc(NC(=O)C4(C(=O)Nc5ccc(F)cc5)CC4)cc3F)ccnc2cc1OCCCN1CCOCC1,42.1%,
Cn1cc(-c2ccncc2)c(-c2ccc(OCc3ccc4ccccc4n3)cc2)n1,-1.21%,
N#CCNC(=O)c1ccc(-c2ccnc(Nc3ccc(N4CCOCC4)cc3)n2)cc1,-13.3%,
CNC(=O)c1cc(Oc2ccc(NC(=O)Nc3cc(C(C)(C)C)nn3-c3ccc4ncccc4c3)c(F)c2)ccn1,45.6%,
CCn1cc(-c2ccnc3[nH]c(-c4cccc(CN(C)C)c4)cc23)c(-c2ccc(NC(=O)N(C)C)cc2)n1,58.1%,
O=c1[nH]nc(Sc2ncc([N+](=O)[O-])s2)n1-c1ccc2c(c1)OCCO2,,23.5 µM (active)
OCCCNc1cc(-c2ccnc(Nc3cccc(Cl)c3)n2)ccn1,-19.8%,
O=C(Nc1ncc(-c2cc(C(F)F)nn2-c2c(Cl)cccc2Cl)s1)C1CC1,30.4%,

Structure (SMILES),"activity change, negative = inhibition",Potency
C=CC(=O)Nc1cccc(Oc2nc(Nc3ccc(N4CCN(C)CC4)cc3)ncc2Cl)c1,16.2%,
O=c1c2ccccc2nc2n1CCc1c-2[nH]c2ccccc12,,13.2 µM (active)
Cc1c(Cn2c(C)nc3c(C(=O)O)cc(N4CCOCC4)cc32)cccc1C(F)(F)F,44.4%,
CC(C)c1ccc(Cn2ccc3c4c(N)nc(NC5CC5)nc4ccc32)cc1,8.92%,
NCC(=O)Nc1ccc(-n2nc(C(F)(F)F)cc2-c2ccc3c(ccc4ccccc43)c2)cc1,-7.99%,
C1=CCOCc2cc(ccc2OCCN2CCCC2)Nc2nccc(n2)-c2cccc(c2)OCC1,28.6%,
CC(C)(O)c1cc2nc(-c3cnc(N)nc3)nc(N3CCOCC3)c2s1,37.4%,
OCc1ccc(-c2ccc(-c3ccc(CO)s3)o2)s1,,26.4 µM (active)
CCC1=C[C@@H]2CN(C1)Cc1c([nH]c3ccccc13)[C@@](C(=O)OC)(c1cc3c(cc1OC)N(C)[C@@H]1[C@@](O)(C(=O)OC)[C@H](OC(C)=O)[C@]4(CC)C=CCN5CC[C@]31[C@@H]54)C2,19.5%,
CC1(C)CC(=O)c2c(C(F)(F)F)nn(-c3ccc(C(N)=O)c(NC4CCC(OC(=O)CN)CC4)c3)c2C1 (stereo not given),-3.36%,
Cc1ccc2nc(NC(=O)CSc3nc4c(c(=O)n3-c3ccccc3)SCC4)sc2c1,16.7%,
Cc1c(CN2CCN(S(C)(=O)=O)CC2)sc2c(N3CCOCC3)nc(-c3cnc(N)nc3)nc12,71.3%,
O=C(c1ccc(Nc2nccc(-c3cc4ccccc4s3)n2)cc1)N1CCC(N2CCCC2)CC1,17.1%,
CC(C)(C)c1cnc(CSc2cnc(NC(=O)C3CCNCC3)s2)o1,43.3%,
O=C1CCC[C@@H]2[C@H]3CCC[N+]4([O-])CCC[C@@H](CN12)[C@@H]34 (stereo not given in full),-6.38%,
CC(=O)OCCN1C(=O)c2c(C)nc3ccc(S(=O)(=O)N4CCOCC4)cc3c2C1=O,8.41%,
CC(C)c1nn(-c2c(Cl)cccc2Cl)c2nc(Cc3ccc(OCCO)cc3)[nH]c(=O)c12,3.29%,
C=CC(=O)Nc1cc2c(Nc3ccc(F)c(Cl)c3)ncnc2cc1OCCCN1CCOCC1,25.9%,
COCCn1c2c([n+](Cc3cnccn3)c1C)C(=O)c1ccccc1C2=O,,0.418 µM (active)
Cc1cc(CN2CCN(c3c(Br)cnc4nc(-c5ccc(N6CCN(C)CC6)cc5)[nH]c34)CC2)no1,138%,
